Among the test systems are HCT-15 colon; HT29 colon; SNB-75 CNS; SNB-19 CNS; U251 CNS; PC-3 prostate; SK-MEL-5 melanoma; LOX IMVI melanoma; SK-MEL-28 melanoma; SK-MEL-2 melanoma; EKVX NSCLC; SN12C renal; UO-31 renal; TK-10 renal; ACHN renal; CAKI-1 renal; CCRF-CEM leukemia; MOLT-4 leukemia; UACC-62 melanoma; A498 renal.
Common to all, as to assay: NCI-60 one-dose screen, 48 h (100 = growth as untreated, 0 = no growth, -100 = all killed)
What all share (conditions): 10 µM unless noted

Compounds without any hit were thinned out: in the full panel of roughly 83,000, 20% have a hit.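 Note: values are percent growth. 100 is the growth of untreated cells, values between 100 and 0 indicate rising inhibition; between -100 and 0 indicates cell death.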 A number with no mark means an inactive call. The source made the active and inactive calls. How the source made its calls: active means growth percent below 10; inactive means the rest.

In PubChem BioAssay (NCI) one finds growth data, which are given here for eight molecules.

On to `NC(=N\N=C/Cc1ccccc1)/C(N)=N\N=C\Cc1ccccc1`, for which the growth was 94.9% in the assay with HCT-15 colon; 120% in the assay on HT29 colon; 98.5% in the assay with SNB-75 CNS; 96.6% in the assay with SNB-19 CNS; 106% with U251 CNS; 101% with PC-3 prostate. Besides, the growth in the assay on SK-MEL-5 melanoma was 107%; with LOX IMVI melanoma it was 96.8%; in the assay on SK-MEL-28 melanoma, 120%; with SK-MEL-2 melanoma, 108%; in the assay on EKVX NSCLC, 110%; in the assay on SN12C renal, 102%. The growth in the assay with UO-31 renal was 91.2%; in the assay on TK-10 renal, 110%; with ACHN renal it was 94.8%; with CAKI-1 renal it was 102%; in the assay with CCRF-CEM leukemia it was 95.8%; in the assay on MOLT-4 leukemia, 100%.

For `O=C(/C=C/c1cccc(O)c1)c1cccc(-n2cc(-c3ccccc3)[nH]c2=O)c1`, the growth was -18.9% (active) in the assay with HCT-15 colon; 9.73% (active) in the assay on HT29 colon; 41.2% in the assay on SNB-75 CNS; 50% in the assay on SNB-19 CNS; -77% (active) in the assay on U251 CNS; 55.3% in the assay with SK-MEL-5 melanoma. The growth was -69.5% (active) in the assay with LOX IMVI melanoma; 30.8% with SK-MEL-28 melanoma; 66.8% with EKVX NSCLC; -12.9% (active) in the assay with SN12C renal; -73.5% (active) in the assay on UO-31 renal; 12.4% with TK-10 renal. The growth in the assay with ACHN renal is -75.8% (active); with CAKI-1 renal, 8.38% (active); with CCRF-CEM leukemia, -3.86% (active); in the assay on MOLT-4 leukemia, -7.37% (active).

With `COc1ccc(C2=NN(C(N)=S)C(c3ccc4c(c3)OCO4)C2)cc1` (stereo not given), the growth in the assay on HCT-15 colon is 23.2%; in the assay with HT29 colon it was 7.46% (active); in the assay with SNB-75 CNS, 26.5%; with SNB-19 CNS, 46.9%; in the assay with PC-3 prostate, 33.3%; with SK-MEL-5 melanoma, 41.5%. In addition, the growth with UACC-62 melanoma was 43.6%; in the assay with LOX IMVI melanoma, -18.2% (active); in the assay with SK-MEL-28 melanoma, 75.4%; in the assay with SK-MEL-2 melanoma, 47%; in the assay on EKVX NSCLC, 29.1%; in the assay on SN12C renal, 31%. In addition, the growth in the assay on UO-31 renal is -7.08% (active); in the assay with TK-10 renal it was 50.2%; in the assay on ACHN renal it was 22%; in the assay on CAKI-1 renal it was 6.32% (active); in the assay on A498 renal it was 49.2%; in the assay with CCRF-CEM leukemia it was 5.49% (active). For the same molecule, the growth with MOLT-4 leukemia was 13.8%.

With `C[C@H]1O[C@@H](O[C@H]2[C@@H](O)C[C@H](O[C@H]3[C@@H](O)C[C@H](O[C@H]4CC[C@]5(C)C6C[C@@H](O)[C@]7(C)[C@@H](C8=CC(=O)OC8)CC[C@]7(O)C6CC[C@@H]5C4)O[C@@H]3C)O[C@@H]2C)C[C@H](O)[C@@H]1O` (stereo not given in full), the growth in the assay on HCT-15 colon is -94.9% (active); in the assay with HT29 colon, -84.5% (active); in the assay on SNB-75 CNS it was -75.6% (active); in the assay with SNB-19 CNS, -100% (active); in the assay on U251 CNS, -100% (active); in the assay on PC-3 prostate, -21.3% (active). The growth was -100% (active) in the assay with SK-MEL-5 melanoma; -98.1% (active) in the assay with LOX IMVI melanoma; -56.3% (active) in the assay on SK-MEL-28 melanoma; -72.8% (active) with SK-MEL-2 melanoma; -100% (active) in the assay on EKVX NSCLC; -61.7% (active) with SN12C renal. Further, the growth in the assay on UO-31 renal is -82.4% (active); with ACHN renal, -75.8% (active); with CAKI-1 renal, -100% (active); with A498 renal, -33% (active); with CCRF-CEM leukemia it was -56.6% (active); in the assay on MOLT-4 leukemia, -33.7% (active).

As for `CCSc1ncc(Br)c(Sc2nc(N)nc3nc[nH]c23)n1`, the growth was 68.5% in the assay on HCT-15 colon; 62.3% with HT29 colon; 60.2% in the assay with SNB-75 CNS; 121% in the assay on SNB-19 CNS; 89.5% with U251 CNS; 80.1% with PC-3 prostate. The growth was 74.6% with SK-MEL-5 melanoma; 152% in the assay on SK-MEL-28 melanoma; 73.1% in the assay on SK-MEL-2 melanoma; 36.7% in the assay with EKVX NSCLC; 80.9% in the assay on SN12C renal; 70% with UO-31 renal. Besides, the growth is 72.7% with TK-10 renal; 77.6% with ACHN renal; 57.7% with CAKI-1 renal; 95.9% in the assay with A498 renal; 12.5% with CCRF-CEM leukemia; 3.06% (active) in the assay with MOLT-4 leukemia.

In the case of `N#Cc1ccccc1C#Cc1ccccc1C#Cc1ccc(OCCCCCCOc2ccc(C#Cc3ccccc3C#Cc3ccccc3C#N)cc2)cc1`, the growth in the assay on HCT-15 colon was 123%; in the assay with HT29 colon, 111%; in the assay with SNB-75 CNS, 106%; in the assay with SNB-19 CNS, 108%; with U251 CNS, 106%; with PC-3 prostate, 99.5%. Also, the growth was 73.8% with SK-MEL-5 melanoma; 98.4% in the assay with LOX IMVI melanoma; 113% in the assay on SK-MEL-28 melanoma; 98.3% in the assay on SK-MEL-2 melanoma; 111% in the assay with EKVX NSCLC; 104% with SN12C renal. Further, the growth with TK-10 renal is 147%; in the assay with ACHN renal, 109%; in the assay on CAKI-1 renal, 116%; in the assay on A498 renal, 113%; in the assay with CCRF-CEM leukemia, 3.16% (active); in the assay on MOLT-4 leukemia it was 103%.

In the case of `CN1CCN(CCCOc2ccc3ncnc(Nc4ccc(OCc5cccc(F)c5)c(Cl)c4)c3c2)CC1`, the growth in the assay on HCT-15 colon is -50.8% (active); with HT29 colon it was -49.5% (active); in the assay with SNB-75 CNS, 65.1%; in the assay with SNB-19 CNS, 3.46% (active); in the assay on PC-3 prostate it was -18.9% (active); with SK-MEL-5 melanoma, -98.2% (active). The growth is -57.8% (active) in the assay on UACC-62 melanoma; -92.9% (active) in the assay on LOX IMVI melanoma; -86.6% (active) in the assay with SK-MEL-28 melanoma; -40.1% (active) in the assay with SK-MEL-2 melanoma; 30.7% in the assay on EKVX NSCLC; 3.1% (active) in the assay with SN12C renal. For the same molecule, the growth in the assay on UO-31 renal is -4.76% (active); in the assay with TK-10 renal it was -18% (active); in the assay with ACHN renal, -50.7% (active); in the assay with CAKI-1 renal it was -62.5% (active); in the assay with A498 renal, 26.1%; in the assay with CCRF-CEM leukemia, 2.72% (active). Besides, the growth with MOLT-4 leukemia is -12.8% (active).

Turning to `CC1Cc2ccccc2N1C(=O)c1ccc(C(=O)c2ccccc2)cc1` (stereo not given), the growth with HCT-15 colon is 86%; with HT29 colon, 89.4%; in the assay on SNB-75 CNS, 94.3%; with SNB-19 CNS, 90.5%; in the assay on PC-3 prostate it was 97%; with SK-MEL-5 melanoma, 74.2%. The growth with UACC-62 melanoma was 73.6%; in the assay on LOX IMVI melanoma, 83%; with SK-MEL-28 melanoma, 99.5%; in the assay with SK-MEL-2 melanoma, 19%; with EKVX NSCLC, 88.3%; in the assay with SN12C renal it was 81.9%. The growth in the assay with UO-31 renal was 49.8%; with TK-10 renal, 84.1%; in the assay on ACHN renal, 89.7%; in the assay with CAKI-1 renal it was 77.8%; with A498 renal, 95.5%; with CCRF-CEM leukemia, 94.3%. For the same molecule, the growth in the assay with MOLT-4 leukemia is 91.5%.
